RecA splice inh = Mtb RecA intein splicing inhibitors, primary screen, biochemical, fluorescence, HTS; cell-free RecA intein splicing; hit rate 0.75% among 290,000; inhibition, % (no concentration beside the values); in the data active = inhibition above about 30%; inconclusive = no clear call, values can overlap the other calls
GDH-TPI inh = GDH-TPI coupling enzyme inhibitors, primary screen, artefact control for M. tuberculosis FBA inhibitor project, biochemical, absorbance, full deck; GDH-TPI coupled enzyme counterscreen, NADH absorbance; inhibition, % at 4.8 µM; hit rate 1.2% among 360,000; AID 588335, 2011; in the data active = inhibition above about 30%
UGM FP inh = M. tuberculosis UGM enzyme inhibitors, primary screen, biochemical, fluorescence polarization, single point. UDP-galactopyranose mutase (Mycobacterium tuberculosis (strain ATCC 25618 / H37Rv)), …. purified UGM, fluorescence polarization probe displacement. inhibition, % at 10 µM. hit rate 0.06% among 320,000; in the data active = inhibition above about 10%, passing the limit was not always enough; inconclusive = no clear call, values can overlap the other calls
FBA Mtb inh = Mtb FBA enzyme inhibitors, primary screen, biochemical, fluorescence, strain H37Rv; Fructose-bisphosphate aldolase (Mycobacterium tuberculosis (strain ATCC 25618 / H37Rv)), …; purified M. tuberculosis FBA, fluorescence read-out; inhibition, % at 1 µM; AID 588726, 2011; hit rate 2.3% among 360,000; in the data active = inhibition above about 27%
Rv3671c protease = Rv3671c serine protease inhibitors, primary screen, biochemical, fluorescence polarization, M. tuberculosis H37Rv. AID 2606, 2010. inhibition, % at 5.96 µM. hit rate 0.048% among 320,000. P9WHR9; in the data active = inhibition above about 38%;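 note: extracellular domain of Rv3671c used as enzyme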
Target sequence (P9WHR9 whole entry, looked up, the tested form may be a part): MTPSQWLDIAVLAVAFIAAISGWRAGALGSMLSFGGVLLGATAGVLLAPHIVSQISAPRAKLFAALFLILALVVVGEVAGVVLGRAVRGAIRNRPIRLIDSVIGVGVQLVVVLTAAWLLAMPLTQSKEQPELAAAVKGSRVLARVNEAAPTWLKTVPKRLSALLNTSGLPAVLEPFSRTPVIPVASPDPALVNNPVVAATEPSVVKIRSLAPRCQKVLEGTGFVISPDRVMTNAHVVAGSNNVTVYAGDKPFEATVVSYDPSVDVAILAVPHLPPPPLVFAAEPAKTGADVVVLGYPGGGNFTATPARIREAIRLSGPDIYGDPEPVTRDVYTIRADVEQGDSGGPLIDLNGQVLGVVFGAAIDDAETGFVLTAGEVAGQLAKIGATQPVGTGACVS
Mtb bLac sens = beta-lactam sensitization of Mtb H37Rv, H37Rv; M. tuberculosis H37Rv growth with meropenem, percent inhibition; inhibition, % at 25 µM; hit rate 0.27% among 330,000; AID 434955, 2010; call rule not given here;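 note: growth measured after seven days incubation then overnight dye step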
Large screens that a line does not name were inactive. Sampled rows, rich in hits. Any-hit rate of the full collection: about 4%.

CC(OC(=O)CCCN=C1NS(=O)(=O)c2ccccc21)C(=O)NC1CCCCC1C (stereo unspecified)	none
O=S(=O)(Nc1c(S(=O)(=O)c2ccccc2)c2nc3ccccc3nc2n1C1CCCCC1)c1ccccc1	none
Nc1ccc(N2CCCC2)c(S(=O)(=O)Nc2cccc(C(F)(F)F)c2)c1	none (no result: RecA splice inh)
CN(Cc1nccs1)C(=O)C1CCC(=O)N(CCc2ccc(Cl)cc2)C1 (stereo unspecified)	none
Cc1cc[n+](Cc2ccccc2)c(N)c1	none
O=C(CNS(=O)(=O)c1ccc(Br)s1)NCCc1ccc(Cl)cc1	none
Cc1nc2ccccn2c1C(=O)N/N=C/c1ccc2c(c1)OCO2	GDH-TPI inh 42
O=C(Cc1ccccc1[N+](=O)[O-])Nc1ccc2c(c1)OCO2	none
O=C(NN=Cc1ccc(F)c(F)c1)c1ccc(NS(=O)(=O)c2cccs2)cc1	GDH-TPI inh 46 (no result: RecA splice inh)
CCS(=O)(=O)C1=NSC2=NC(=O)/C(=C\c3ccc(OC(=O)c4ccco4)cc3)C(=N)N21	none
COc1ccc2cc3cc(C(=O)NCCCN4CCOCC4)oc3nc2c1	GDH-TPI inh 33, FBA Mtb inh active
COc1cc(C=NNc2ccccc2)ccc1OC(=O)c1ccccc1	none (no result: RecA splice inh, UGM FP inh, Rv3671c protease, Mtb bLac sens)
CCOC(=O)Nc1ccc(C(=O)Oc2ccccc2)c(O)c1	none
COC(=O)c1cc(COc2ccc3c4c(c(=O)oc3c2)CCCC4)c(C)o1	none
COc1ccc(/C=N/NC(=O)c2cccnc2)c2ccccc12	GDH-TPI inh 36
O=c1oc2cc(O)ccc2cc1S(=O)(=O)c1ccccc1	FBA Mtb inh active, Mtb bLac sens inconclusive
CCn1c(COc2ccc(Cl)cc2)nnc1SCc1ccc(C#N)cc1	none
CCN(CC)S(=O)(=O)c1ccc(N/N=C(\C)c2cccnc2)nc1	GDH-TPI inh 35
CC1(C)CC(=O)C2=C(C1)Nc1ccccc1NC2c1ccccn1 (stereo unspecified)	GDH-TPI inh 41.9
CCc1nn(CC(=O)NCCCN2CCOCC2)c(=O)c2cc3c(OC)cccc3n12	FBA Mtb inh 112.4 (no result: RecA splice inh, UGM FP inh, Rv3671c protease, Mtb bLac sens)
O=C(CCN1C(=O)S/C(=C\c2ccccc2)C1=O)NC1CCS(=O)(=O)C1 (stereo unspecified)	GDH-TPI inh 35.9
Nc1nc(NCc2ccc(Cl)cc2)nc(NCCO)c1[N+](=O)[O-]	GDH-TPI inh 37.5 (no result: RecA splice inh)
Nc1c(Cl)ncnc1N/N=C/c1cccc(O)c1	GDH-TPI inh 41.5
CCOP(=O)(OCC)c1nc(-c2ccccc2Cl)oc1N1CCOCC1	none
Nc1c(Cl)ncnc1N/N=C/c1ccncc1	GDH-TPI inh 48.0
Oc1oc(-c2ccccc2)nc1C=NCc1ccccc1	GDH-TPI inh 49.4
CNC(=O)c1ccc(-c2ccc(OC)cc2)s1	FBA Mtb inh active
O=c1ccc2cc3c(-c4ccccc4)coc3cc2o1	none (no result: Rv3671c protease)
COC(=O)c1c(C)[nH]c(C(=O)COC(=O)Cn2cc(C(F)(F)F)ccc2=O)c1C	none (no result: RecA splice inh, UGM FP inh, Rv3671c protease, Mtb bLac sens)
CC(=O)Nc1ccc(S(=O)(=O)NCCC(=O)N2CCN(C(c3ccccc3)c3ccccc3)CC2)cc1	none
Clc1cccc(Cc2c(C3CCCCC3)nc3ccc(Cl)cn23)c1	none (no result: RecA splice inh, GDH-TPI inh, UGM FP inh, Rv3671c protease, Mtb bLac sens)
O=C(NCCC1CCCCN1S(=O)(=O)c1ccccc1)C(=O)NCc1cccnc1 (stereo unspecified)	none
COc1ccc(/C=C(/C#N)C(=O)Nc2ccc(O)cc2)cc1C(=O)O	RecA splice inh 45
O=C1c2cccc3cc([N+](=O)[O-])cc(c23)C(=O)N1CCN1CCCC1	none (no result: UGM FP inh, Rv3671c protease, Mtb bLac sens)
Cc1c(C(=O)N2CCC(C)CC2)oc2ccc3c(c12)C(O)CC1(CCCCC1)O3 (stereo unspecified)	none
CC(=O)Nc1c(S(=O)(=O)c2ccccc2)c2nc3ccccc3nc2n1Cc1ccccc1	FBA Mtb inh 147.9
CCN(CC(=O)Nc1ccc(NC(C)=O)cc1)C(=O)c1cc2c(s1)CCCCC2	none (no result: RecA splice inh)
NC(N)=NS(=O)(=O)c1ccc(NC(=S)NC(=O)/C=C/c2ccco2)cc1	GDH-TPI inh 57 (no result: UGM FP inh)
O=C(Nc1ncc([N+](=O)[O-])s1)c1ccc2c(c1)OCO2	RecA splice inh 30.5
Cc1cccc(Nc2ccccc2C(=O)OCC(=O)N2CCOCC2)c1C	none
CCOC(=O)c1cc(-c2ccc(C#N)cc2)nc2c1c(C)nn2CCC#N	none
COc1ccc2cc3cc(C(=O)N4CCCCCC4)oc3nc2c1	GDH-TPI inh 38.9, FBA Mtb inh 85.9
COCCNC(=O)/C(C#N)=C/c1cccs1	GDH-TPI inh 48
Nc1nc2nccc(-c3ccco3)n2n1	FBA Mtb inh active (no result: RecA splice inh)
O=C(OCC(=O)N1CCN(C(=O)c2ccco2)CC1)c1ccccc1NCCO	FBA Mtb inh 123.7
COC(=O)CCN1CCC2CC1c1cc(N3CCCCC3)ccc12 (stereo unspecified)	none (no result: RecA splice inh, UGM FP inh, Rv3671c protease, Mtb bLac sens)
CN1c2ccccc2C(O)=C(C(=S)Nc2ccccc2)S1(=O)=O	GDH-TPI inh 31.5, Mtb bLac sens inconclusive
Cn1nc(C2CC2)cc1NC(=O)C1(C)CCN1C(=O)CCc1ccccc1 (stereo unspecified)	none (no result: RecA splice inh, UGM FP inh, Rv3671c protease, Mtb bLac sens)
C/C(=N\NC(=O)c1ccccc1Cl)c1c(O)n(C2CCCCC2)c(=O)[nH]c1=O	GDH-TPI inh 37.1
CCN(/N=C/c1cccs1)c1cc(=O)n(C)c(=O)[nH]1	GDH-TPI inh 42.5
O=C(N=Nc1c(O)[nH]c2ccccc12)c1cc(-c2cccs2)[nH]n1	GDH-TPI inh 35
O=C(Nc1ccccc1)Nc1cnccn1	none
Cc1nc(SCc2nc3ccc(C(=O)c4ccccc4)cc3[nH]2)c2oc3ccccc3c2n1	none (no result: RecA splice inh)
CC1CCCC(C)N1C(=O)COC(=O)CCC(=O)c1ccc(F)cc1 (stereo unspecified)	none (no result: RecA splice inh)
CCOC(=O)C(=CNc1ccccc1N1CCOCC1)C(=O)OCC	GDH-TPI inh 50.3
CCOc1cc(S(=O)(=O)N2CCC(Cc3ccccc3)CC2)c(OCC)cc1-n1cnnn1	none
O=C(Nc1nc2ccccc2n1CCN1CCOCC1)c1cn(-c2ccccc2)nc1-c1ccccc1	GDH-TPI inh 42.1
Cc1onc(-c2ccccc2)c1-c1nc2cc(Cl)ccc2c(=O)o1	RecA splice inh 36
CC(=O)c1ccc(NC(=S)NC(=O)/C=C/c2ccccc2)cc1	none
CN1c2ccccc2Oc2ccccc21	none

From PubChem BioAssay
